Experimental data reported in PubChem BioAssay AID1345085 (National Center for Advancing Translational Sciences (NCATS), 2018).
Inconclusive results are not listed. Activity calls are given as the source filed them. The call rests on the fitted dose curve; in most records, active means well fitted cell-killing curve with a large enough effect; inconclusive means small, poorly fitted or top-dose-only effect, or effect the other way; inactive means no such curve, though single readings can be large or run the other way. *1 amine or outer side, *2 acyl side, *3 side chain or, on linkers, in order; H or OH if unused. Where a SMILES comes first, the peptide text is derived from it. Bridges are numbered along the chain shown (N, C = ends). Roman numbers before positions name the chains, in order. [ ]: non-standard residue; d: D form. Actinocin(9to1) = Cc1c2oc3c(C)ccc(C(=O)[*:1])c3nc-2c(C(=O)[*:2])c(N)c1=O; NMeV = CN[C@H](C(=O)O)C(C)C; Sar = CNCC(=O)O

tested on: JEG-3; test: Confirmatory qHTS for gynecologic anti-cancer compounds from libraries of approved drugs and bioactive compounds; conditions: gynecologic cancer cell panel viability, ATPlite luminescence, 48 h; series mostly up to 57.6 µM; further: nearly all actives have a fitted effect of over 55% in size
Excerpt: National Center for Advancing Translational Sciences [NCATS] Assay Overview: Chemotherapeutic drug responses vary from cancer to cancer and from patient to patient. These variations could be caused by a number of factors including patient genomic background, tumor mutations, tumor heterogeneity, and aspects of drug treatment. Chemotherapeutic drug resistance is also a common issue and can lead to ineffective treatment and patient death. Here we have profiled the cell killing effects of thousands of compounds to characterize the responses in three gynecological cancers, identify cancer-selective compounds, and understand the diversity of responses to these compounds from pan-cancer suppressors to single cell line selective compounds. In this assay, we screened a 7,914 compound drug library that included approved drug and bioactive compounds in six ovarian, three cervical, and two placental cancer cell lines using the ATPlite assay for cell viability. ATPlite is a luminescence based assay reliant on the conversion of a luciferase substrate to light in the presence of ATP. As a cytotoxic compound will suppress growth and decrease the number of cells, the concentration of ATP will decrease, and less light signal will be detected in the well. Hits were selected from the primary screen for follow-up confirmation. For the confirmation screens, the ovarian cancer cell lines included CAOV-3, SK-OV-3, SW 626, ES-2, PA-1, and TOV-21G. The cervical cancer cell lines included HeLa, Ca Ski, and C-33 A. The placental cancer cell lines included JEG-3 and JAR. HEK 293T cells were used as the control cell line to determine the selectivity index. The ATPlite assay was used to determine the IC50 values.
Assay Protocol Summary: 1,000 cells in 4 uL of media were dispensed into white, solid bottom 1536-well plates using a Multidrop Combi (Thermo Scientific). The Assay plates were incubated for 16 hours at 37 C with 5% CO2 in assay plates, followed by the addition of 23 nL of DMSO or drug dissolved in DMSO. . Each compound was assayed in 11 concentrations (1:3 dilution) from 57.5 uM to 0.977 nM, using the automated Wako 1536 Pin Tool workstation and incubated at 37 C with 5% CO2 48 hours. 4 uL of ATPlite, the ATP monitoring reagent, was then added to the each well of the assay plates using the Multidrop Combi reagent dispenser followed by incubation for 15 minutes at room temperature. The resulting luminescence was measured using the ViewLux plate reader.
On the % scale 0 is the no-effect control and ±100 the full control effect; potency means the concentration at half of the fitted maximal effect.

Question: How did the Potency turn out when `COc1ccc(-c2cc3nccn3c(Nc3ncccc3C(N)=O)n2)cc1OC` was run?
Answer: 12.2 µM (active)

Question: Which Potency does the source give for `Cc1cnc(Nc2cccc(CN3CCOCC3)c2)nc1Nc1cccc(S(=O)(=O)NC(C)(C)C)c1` here?
Answer: 17.2 µM (active)

Question: Which Potency does the source give for `C#C[C@]1(O)CC[C@H]2[C@@H]3CCC4=CC(=O)CC[C@@H]4[C@H]3CC[C@@]21CC` here?
Answer: inactive

Question: For `C1CCC(C(CC2CCCCN2)C2CCCCC2)CC1` (stereo not given), which Potency is on record?
Answer: 27.3 µM (active)

Question: How did the Potency turn out when `COc1cc2c(NC3CCN(C(C)C)CC3)nc(C3CCCCC3)nc2cc1OCCCN1CCCC1` was run?
Answer: 10.9 µM (active)

Question: How did the Potency turn out when `Cn1cnc2c(F)c(Nc3ccc(Br)cc3F)c(C(=O)NOCCO)cc21` was run?
Answer: inactive

Question: Which Potency does the source give for `CS(=O)(=O)c1ccc(C(=O)Nc2ccc(Cl)c(-c3ccccn3)c2)c(Cl)c1` here?
Answer: inactive

Question: With `CNC(=O)c1nn(C)c2c1C(C)(C)Cc1cnc(Nc3ccc(N4CCN(C)CC4)cc3)nc1-2` as the compound, how does the Potency read?
Answer: 6.85 µM (active)

Question: `O=c1cc(CN2CCOCC2)occ1OCCCCCSc1ccnc2cc(C(F)(F)F)ccc12` was tested. Which Potency did it give?
Answer: 8.63 µM (active)

Question: With `CCCCc1nc2cc(/C=C/C(=O)NO)ccc2n1CCN(CC)CC` as the compound, how does the Potency read?
Answer: 1.53 µM (active)

Question: Which Potency does the source give for `Cn1c(=O)c(-c2c(Cl)cccc2Cl)cc2cnc(Nc3cccc(C(=O)O)c3)nc21` here?
Answer: inactive

Question: `COc1cccc2c1C(=O)c1c(O)c3c(c(O)c1C2=O)C[C@@](O)(C(=O)CO)C[C@@H]3O[C@H]1C[C@H](N)[C@H](O)[C@H](C)O1` was tested. Which Potency did it give?
Answer: 1.09 µM (active)

Question: How did the activity change, negative = viability loss turn out when `Cc1cnc(CNC(=O)c2c(=O)c3ccc(N4CCCN(C)CC4)nc3n3c2sc2ccccc23)cn1` was run?
Answer: -17.5% [at 10.6 µM] (inactive)

Question: How did the Potency turn out when `COc1cc2c(c(OC)c1OC)-c1ccc(OC)c(=O)cc1[C@@H](NC(C)=O)CC2` was run?
Answer: 0.178 µM (active)

Question: Which Potency does the source give for `CN(C)C(CCOc1cccc2ccccc12)c1ccccc1` (stereo not given) here?
Answer: inactive

Question: With `Nc1ccccc1NC(=O)c1ccc(CNC(=O)OCc2cccnc2)cc1` as the compound, how does the Potency read?
Answer: 3.85 µM (active)

Question: `CC(=O)Nc1cccc(-n2c(=O)n(C3CC3)c(=O)c3c(Nc4ccc(I)cc4F)n(C)c(=O)c(C)c32)c1` was tested. Which Potency did it give?
Answer: inactive

Question: For `Nc1ncnc2c1ncn2[C@@H]1O[C@H](CO)C[C@H]1O`, which Potency is on record?
Answer: inactive

Question: `Cc1c2oc3c(C)ccc(C(=O)N[C@@H]4C(=O)N[C@H](C(C)C)C(=O)N5CCC[C@H]5C(=O)N(C)CC(=O)N(C)[C@@H](C(C)C)C(=O)O[C@@H]4C)c3nc-2c(C(=O)N[C@@H]2C(=O)N[C@H](C(C)C)C(=O)N3CCC[C@H]3C(=O)N(C)CC(=O)N(C)[C@@H](C(C)C)C(=O)O[C@@H]2C)c(N)c1=O` (I: T[dV]P[Sar][NMeV] / II: T[dV]P[Sar][NMeV]; ester I:1-I:C, II:1-II:C; linker I:N-II:N via Actinocin(9to1)) was tested. Which Potency did it give?
Answer: 1.09 µM (active)

Question: How did the Potency turn out when `C[C@]12CCC(=O)C=C1CC[C@@H]1[C@@H]2[C@@H](O)C[C@@]2(C)[C@H]1CC[C@]2(O)C(=O)CO` was run?
Answer: inactive

Question: `O=C(NOC[C@H](O)CO)c1ccc(F)c(F)c1Nc1ccc(I)cc1F` was tested. Which Potency did it give?
Answer: inactive

Question: How did the Potency turn out when `COc1cc2c(cc1-c1c(C)noc1C)ncc1[nH]c(=O)n(C(C)c3ccccn3)c12` (stereo not given) was run?
Answer: 3.06 µM (active)

Question: Which Potency does the source give for `CN1C(=O)C(Cc2c[nH]c3ccccc23)NC1=S` (stereo not given) here?
Answer: inactive

Question: `CO[C@@]12[C@H](COC(N)=O)C3=C(C(=O)C(C)=C(N)C3=O)N1C[C@@H]1N[C@@H]12` was tested. Which Potency did it give?
Answer: inactive

Question: How did the Potency turn out when `OCc1ccc(-c2ccc(-c3ccc(CO)s3)o2)s1` was run?
Answer: inactive

Question: `O=C(CCCCCCC(=O)Nc1ccccc1)NO` was tested. Which Potency did it give?
Answer: 2.43 µM (active)

Question: For `CC[C@H](Nc1ncnc2nc[nH]c12)c1nc2cccc(F)c2c(=O)n1-c1ccccc1`, which activity change, negative = viability loss is on record?
Answer: -0.887% [at 10.6 µM] (inactive)

Question: For `CCn1c(-c2nonc2N)nc2c(C#CC(C)(C)O)ncc(OCC3CCCNC3)c21` (stereo not given), which Potency is on record?
Answer: inactive

Question: With `CC(C)Oc1ccc(C(=O)NC(CNC(=O)CN(C)C)Cc2ccc(-c3cn4cccc(C(C)O)c4n3)cc2)cc1Cl` (stereo not given) as the compound, how does the Potency read?
Answer: 0.544 µM (active)

Question: How did the Potency turn out when `CNC(=O)CN1CCC(Oc2cc3c(Nc4cccc(Cl)c4F)ncnc3cc2OC)CC1` was run?
Answer: inactive

Question: With `Nc1nc(Cl)nc2c1ncn2C1OC(CO)C(O)C1F` (stereo not given) as the compound, how does the Potency read?
Answer: 2.17 µM (active)

Question: With `CCCCc1oc2ccccc2c1C(=O)c1cc(I)c(OCCN(CC)CC)c(I)c1` as the compound, how does the Potency read?
Answer: 70.8 µM (active)

Question: Which Potency does the source give for `CC[C@]1(O)C[C@H]2CN(CCc3c([nH]c4ccccc34)[C@@](C(=O)OC)(c3cc4c(cc3OC)N(C=O)[C@H]3[C@@](O)(C(=O)OC)[C@H](OC(C)=O)[C@]5(CC)C=CCN6CC[C@]43[C@@H]65)C2)C1` here?
Answer: 0.193 µM (active)

Question: Which Potency does the source give for `CCn1cc(-c2ccnc3[nH]c(-c4cccc(CN(C)C)c4)cc23)c(-c2ccc(NC(=O)N(C)C)cc2)n1` here?
Answer: 13.3 µM (active)

Question: How did the Potency turn out when `O=C(c1ccc(/C=C/c2n[nH]c3ccccc23)cc1)N1CCNCC1` was run?
Answer: 24.3 µM (active)

Question: With `COc1ccc(OC)c(-c2nnc3ccc(-c4ccc(OC)c(O[C@@H]5CCOC5)c4)nn23)c1` as the compound, how does the Potency read?
Answer: 4.85 µM (active)

Question: With `NC(=O)Nc1cc(-c2cccc(F)c2)sc1C(=O)NC1CCCNC1` (stereo not given) as the compound, how does the Potency read?
Answer: 1.22 µM (active)

Question: For `Cc1nc(N)nc(N)c1-c1ccc(Cl)c(Cl)c1`, which Potency is on record?
Answer: 17.2 µM (active)

Question: How did the Potency turn out when `CC1=C(CO)C(=O)O[C@@H]([C@@H](C)[C@H]2CC[C@H]3[C@@H]4C[C@H]5O[C@]56[C@@H](O)C=CC(=O)[C@]6(C)[C@H]4CC[C@]23C)C1` was run?
Answer: 5.3 µM (active)

Question: How did the Potency turn out when `C[C@@H](Oc1cc(-c2cnn(C3CCNCC3)c2)cnc1N)c1c(Cl)ccc(F)c1Cl` was run?
Answer: 21.7 µM (active)
